Results on one compound are retold here after ChEMBL document CHEMBL2218924, “A broad activity screen in support of a chemogenomic map for kinase signalling research and drug discovery” (Biochem J, 2013).

For test [1], the target named is T1, Ephrin type-B receptor 1 (Homo sapiens) (UniProt P54762).
T1 sequence (whole entry): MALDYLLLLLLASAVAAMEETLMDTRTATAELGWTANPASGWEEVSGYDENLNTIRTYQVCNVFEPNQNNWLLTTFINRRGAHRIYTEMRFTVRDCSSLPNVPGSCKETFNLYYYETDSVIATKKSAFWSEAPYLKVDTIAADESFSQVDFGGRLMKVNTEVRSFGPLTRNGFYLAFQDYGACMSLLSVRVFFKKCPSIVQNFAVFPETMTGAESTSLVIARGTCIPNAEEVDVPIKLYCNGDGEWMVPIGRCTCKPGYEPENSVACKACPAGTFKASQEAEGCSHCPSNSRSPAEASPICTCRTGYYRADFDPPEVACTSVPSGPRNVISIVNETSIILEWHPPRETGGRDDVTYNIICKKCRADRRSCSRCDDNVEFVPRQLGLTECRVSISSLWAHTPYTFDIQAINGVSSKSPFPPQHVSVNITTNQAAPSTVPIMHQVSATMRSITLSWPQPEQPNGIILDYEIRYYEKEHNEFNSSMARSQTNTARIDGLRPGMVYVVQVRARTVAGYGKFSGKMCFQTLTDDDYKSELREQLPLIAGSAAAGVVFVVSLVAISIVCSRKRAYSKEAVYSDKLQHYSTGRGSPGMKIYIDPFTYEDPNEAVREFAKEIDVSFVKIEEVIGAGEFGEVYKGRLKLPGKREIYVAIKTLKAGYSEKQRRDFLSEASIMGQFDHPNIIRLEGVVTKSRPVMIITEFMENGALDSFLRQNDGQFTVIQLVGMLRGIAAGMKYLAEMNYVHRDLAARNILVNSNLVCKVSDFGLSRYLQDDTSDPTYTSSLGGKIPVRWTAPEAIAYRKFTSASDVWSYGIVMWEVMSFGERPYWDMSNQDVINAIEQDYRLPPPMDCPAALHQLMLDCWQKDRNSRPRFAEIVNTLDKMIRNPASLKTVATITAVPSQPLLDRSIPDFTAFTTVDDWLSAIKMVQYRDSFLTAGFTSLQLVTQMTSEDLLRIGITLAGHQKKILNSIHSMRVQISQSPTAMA
Conditions: at 10 µM; call rule not given here.

Test [2] has as its target T2, Ephrin type-B receptor 2 (Homo sapiens) (UniProt P29323).
T2 sequence (whole entry): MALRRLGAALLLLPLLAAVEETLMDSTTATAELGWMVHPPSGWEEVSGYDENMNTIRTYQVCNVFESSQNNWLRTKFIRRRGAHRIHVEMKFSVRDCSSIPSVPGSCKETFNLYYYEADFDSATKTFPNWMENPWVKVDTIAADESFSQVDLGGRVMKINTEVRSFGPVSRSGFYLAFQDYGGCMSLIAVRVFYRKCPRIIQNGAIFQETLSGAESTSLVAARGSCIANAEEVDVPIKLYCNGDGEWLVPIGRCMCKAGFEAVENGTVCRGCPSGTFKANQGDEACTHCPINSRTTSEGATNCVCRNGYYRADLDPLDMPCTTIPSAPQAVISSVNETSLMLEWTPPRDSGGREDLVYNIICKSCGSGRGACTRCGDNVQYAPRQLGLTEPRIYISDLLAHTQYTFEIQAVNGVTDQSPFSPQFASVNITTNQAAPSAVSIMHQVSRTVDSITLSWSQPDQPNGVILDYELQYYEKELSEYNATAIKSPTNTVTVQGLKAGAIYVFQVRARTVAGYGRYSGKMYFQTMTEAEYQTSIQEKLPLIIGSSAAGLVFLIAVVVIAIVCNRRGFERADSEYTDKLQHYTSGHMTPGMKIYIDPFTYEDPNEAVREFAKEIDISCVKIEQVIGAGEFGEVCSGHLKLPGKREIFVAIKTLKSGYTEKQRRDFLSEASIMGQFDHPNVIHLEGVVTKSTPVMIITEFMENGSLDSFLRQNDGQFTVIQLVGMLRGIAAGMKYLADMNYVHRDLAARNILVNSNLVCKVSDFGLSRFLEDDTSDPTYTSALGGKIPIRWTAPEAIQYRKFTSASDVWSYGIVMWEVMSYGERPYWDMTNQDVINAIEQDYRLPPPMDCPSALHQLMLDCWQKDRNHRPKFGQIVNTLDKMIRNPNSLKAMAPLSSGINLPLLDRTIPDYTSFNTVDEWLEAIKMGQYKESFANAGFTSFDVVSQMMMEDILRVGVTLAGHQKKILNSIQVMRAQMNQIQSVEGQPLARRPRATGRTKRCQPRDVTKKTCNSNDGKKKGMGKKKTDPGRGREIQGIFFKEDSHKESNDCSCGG
Conditions: at 1 µM.

The target of test [3] is T2, Ephrin type-B receptor 2 (Homo sapiens). Conditions: at 10 µM.
In test [4] the target is T3, Ephrin type-B receptor 3 (Homo sapiens) (UniProt P54753).
T3 sequence (whole entry): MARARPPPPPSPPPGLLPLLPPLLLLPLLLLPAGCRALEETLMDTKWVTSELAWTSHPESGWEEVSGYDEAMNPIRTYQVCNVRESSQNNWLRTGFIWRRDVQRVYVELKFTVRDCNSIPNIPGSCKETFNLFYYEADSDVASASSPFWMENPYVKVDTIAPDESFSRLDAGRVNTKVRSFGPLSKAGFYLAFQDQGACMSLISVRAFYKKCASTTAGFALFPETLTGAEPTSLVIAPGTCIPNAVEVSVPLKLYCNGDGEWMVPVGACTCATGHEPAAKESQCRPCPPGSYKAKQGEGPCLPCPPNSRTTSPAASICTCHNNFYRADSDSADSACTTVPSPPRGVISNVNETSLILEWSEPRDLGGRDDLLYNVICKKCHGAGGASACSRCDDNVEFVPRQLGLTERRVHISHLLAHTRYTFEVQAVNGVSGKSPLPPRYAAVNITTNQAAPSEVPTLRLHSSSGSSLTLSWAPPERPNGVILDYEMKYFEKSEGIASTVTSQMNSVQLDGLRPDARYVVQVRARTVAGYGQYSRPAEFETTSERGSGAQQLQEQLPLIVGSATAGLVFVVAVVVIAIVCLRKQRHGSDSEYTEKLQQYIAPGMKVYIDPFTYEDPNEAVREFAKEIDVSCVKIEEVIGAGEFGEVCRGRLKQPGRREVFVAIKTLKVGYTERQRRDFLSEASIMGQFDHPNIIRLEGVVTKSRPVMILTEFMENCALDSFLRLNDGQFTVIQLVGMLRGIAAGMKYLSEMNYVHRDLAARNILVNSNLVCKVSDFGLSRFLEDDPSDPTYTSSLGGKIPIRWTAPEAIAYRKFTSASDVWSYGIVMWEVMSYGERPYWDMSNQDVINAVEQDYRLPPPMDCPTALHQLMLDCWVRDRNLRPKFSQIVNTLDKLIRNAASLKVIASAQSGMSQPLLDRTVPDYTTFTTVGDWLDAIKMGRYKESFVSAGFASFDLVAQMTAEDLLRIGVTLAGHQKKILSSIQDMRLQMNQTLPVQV
The settings on record: at 1 µM.

Test [5] addresses T3, Ephrin type-B receptor 3 (Homo sapiens). The settings on record: at 10 µM.
Test [6] addresses T4, Ephrin type-B receptor 4 (Homo sapiens) (UniProt P54760).
T4 sequence (whole entry): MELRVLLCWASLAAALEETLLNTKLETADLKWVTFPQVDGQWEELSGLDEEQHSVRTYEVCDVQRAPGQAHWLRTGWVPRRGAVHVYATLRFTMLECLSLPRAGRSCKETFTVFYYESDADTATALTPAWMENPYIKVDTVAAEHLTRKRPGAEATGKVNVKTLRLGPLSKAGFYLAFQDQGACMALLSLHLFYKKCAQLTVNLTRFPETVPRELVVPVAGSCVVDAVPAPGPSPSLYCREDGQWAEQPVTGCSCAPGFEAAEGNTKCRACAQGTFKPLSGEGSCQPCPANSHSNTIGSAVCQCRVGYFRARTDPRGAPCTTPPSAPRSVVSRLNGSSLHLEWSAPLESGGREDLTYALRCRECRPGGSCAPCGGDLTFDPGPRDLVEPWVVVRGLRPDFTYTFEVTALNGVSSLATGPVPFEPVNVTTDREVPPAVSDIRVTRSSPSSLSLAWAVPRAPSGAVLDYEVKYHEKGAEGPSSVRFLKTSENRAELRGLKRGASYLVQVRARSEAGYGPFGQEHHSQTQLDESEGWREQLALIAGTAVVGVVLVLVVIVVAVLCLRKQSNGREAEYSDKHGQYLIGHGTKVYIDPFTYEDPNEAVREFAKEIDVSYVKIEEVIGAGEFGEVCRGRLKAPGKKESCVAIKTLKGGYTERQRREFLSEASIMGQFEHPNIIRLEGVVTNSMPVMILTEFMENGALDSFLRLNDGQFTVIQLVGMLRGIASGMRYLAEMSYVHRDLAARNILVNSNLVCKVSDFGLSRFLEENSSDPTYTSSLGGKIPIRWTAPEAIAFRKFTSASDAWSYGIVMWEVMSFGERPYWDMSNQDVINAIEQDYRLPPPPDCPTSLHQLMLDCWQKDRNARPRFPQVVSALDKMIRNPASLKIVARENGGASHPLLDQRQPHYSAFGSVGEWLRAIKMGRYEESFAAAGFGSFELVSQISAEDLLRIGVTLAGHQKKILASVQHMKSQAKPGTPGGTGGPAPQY
Conditions: at 1 µM.

The target in test [7] is T4, Ephrin type-B receptor 4 (Homo sapiens). The settings on record: at 10 µM.
The target in test [8] is Receptor tyrosine-protein kinase erbB-4 (Homo sapiens) (UniProt Q15303). The settings on record: at 1 µM.
Chain of Receptor tyrosine-protein kinase erbB-4 (Homo sapiens) (Q15303 whole entry): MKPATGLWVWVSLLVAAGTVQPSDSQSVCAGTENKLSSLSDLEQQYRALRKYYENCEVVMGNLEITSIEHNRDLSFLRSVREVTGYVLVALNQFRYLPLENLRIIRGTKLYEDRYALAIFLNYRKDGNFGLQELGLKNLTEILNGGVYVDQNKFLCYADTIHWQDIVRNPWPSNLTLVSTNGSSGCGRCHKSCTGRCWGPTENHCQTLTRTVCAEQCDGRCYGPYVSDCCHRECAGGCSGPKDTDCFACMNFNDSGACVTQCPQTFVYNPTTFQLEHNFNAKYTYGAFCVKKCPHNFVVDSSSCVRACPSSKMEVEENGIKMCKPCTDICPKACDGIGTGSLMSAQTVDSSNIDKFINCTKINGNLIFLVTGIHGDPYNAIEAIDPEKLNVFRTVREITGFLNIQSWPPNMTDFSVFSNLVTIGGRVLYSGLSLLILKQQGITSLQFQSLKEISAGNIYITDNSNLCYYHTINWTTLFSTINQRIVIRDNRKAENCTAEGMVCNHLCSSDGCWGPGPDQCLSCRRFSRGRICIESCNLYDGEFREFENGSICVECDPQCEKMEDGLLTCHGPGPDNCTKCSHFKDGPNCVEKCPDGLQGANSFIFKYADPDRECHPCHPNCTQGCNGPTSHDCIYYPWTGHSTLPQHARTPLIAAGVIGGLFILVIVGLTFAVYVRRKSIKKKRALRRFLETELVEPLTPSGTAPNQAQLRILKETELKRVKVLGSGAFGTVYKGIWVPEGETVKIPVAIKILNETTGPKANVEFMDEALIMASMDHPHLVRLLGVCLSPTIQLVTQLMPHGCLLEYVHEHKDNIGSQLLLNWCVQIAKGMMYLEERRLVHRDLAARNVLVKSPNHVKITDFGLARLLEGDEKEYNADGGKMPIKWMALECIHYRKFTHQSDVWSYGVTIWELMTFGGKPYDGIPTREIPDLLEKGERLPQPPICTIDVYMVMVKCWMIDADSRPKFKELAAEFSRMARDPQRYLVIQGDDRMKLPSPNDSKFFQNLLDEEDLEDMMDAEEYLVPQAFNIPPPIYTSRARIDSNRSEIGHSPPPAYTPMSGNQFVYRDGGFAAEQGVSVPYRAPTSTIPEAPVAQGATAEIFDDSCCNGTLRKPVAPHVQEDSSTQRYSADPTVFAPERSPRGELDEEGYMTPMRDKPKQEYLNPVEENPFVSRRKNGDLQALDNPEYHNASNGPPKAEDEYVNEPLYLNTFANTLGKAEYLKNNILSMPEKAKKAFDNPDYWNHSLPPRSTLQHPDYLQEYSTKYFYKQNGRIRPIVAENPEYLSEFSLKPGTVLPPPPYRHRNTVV
The target is the same in test [9]. Conditions: at 10 µM.
Test [10] addresses Focal adhesion kinase 1 (Homo sapiens) (UniProt Q05397). Conditions: at 1 µM.

Chain of Focal adhesion kinase 1 (Homo sapiens) (Q05397 2-1052 limits assumed): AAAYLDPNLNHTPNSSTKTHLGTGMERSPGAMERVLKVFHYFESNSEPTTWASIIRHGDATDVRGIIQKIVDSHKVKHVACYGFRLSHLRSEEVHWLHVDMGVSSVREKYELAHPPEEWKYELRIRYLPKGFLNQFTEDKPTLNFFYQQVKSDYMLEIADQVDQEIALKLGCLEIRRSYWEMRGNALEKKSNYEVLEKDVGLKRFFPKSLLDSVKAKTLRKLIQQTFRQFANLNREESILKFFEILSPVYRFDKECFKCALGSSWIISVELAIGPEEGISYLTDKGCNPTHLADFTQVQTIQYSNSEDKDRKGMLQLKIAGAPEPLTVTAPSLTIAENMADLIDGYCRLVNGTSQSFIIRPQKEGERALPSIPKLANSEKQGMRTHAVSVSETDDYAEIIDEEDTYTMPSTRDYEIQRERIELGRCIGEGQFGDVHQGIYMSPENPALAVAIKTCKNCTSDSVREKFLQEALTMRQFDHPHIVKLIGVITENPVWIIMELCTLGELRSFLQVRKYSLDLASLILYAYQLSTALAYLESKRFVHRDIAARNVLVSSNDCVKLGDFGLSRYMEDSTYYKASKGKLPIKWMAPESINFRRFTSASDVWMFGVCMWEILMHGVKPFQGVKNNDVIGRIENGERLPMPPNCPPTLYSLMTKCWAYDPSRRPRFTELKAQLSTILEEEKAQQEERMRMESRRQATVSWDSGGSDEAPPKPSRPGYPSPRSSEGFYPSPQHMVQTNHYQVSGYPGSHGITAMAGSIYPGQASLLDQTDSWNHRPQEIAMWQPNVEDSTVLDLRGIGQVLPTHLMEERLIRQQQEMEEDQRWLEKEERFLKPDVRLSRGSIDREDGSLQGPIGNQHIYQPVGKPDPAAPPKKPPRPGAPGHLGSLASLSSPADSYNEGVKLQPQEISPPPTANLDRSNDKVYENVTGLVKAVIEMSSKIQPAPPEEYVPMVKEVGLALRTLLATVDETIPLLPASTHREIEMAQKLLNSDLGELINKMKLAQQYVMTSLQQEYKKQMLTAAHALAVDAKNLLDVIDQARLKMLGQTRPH

Consider `Oc1ccc(-c2nc(-c3ccc(F)cc3)c(-c3ccncc3)[nH]2)cc1`, for which the residual activity in test [1] is 53%; in test [2] it was 94%; in test [3] it was 43%; in [4], 95% (inactive); in [5], 117%; in test [6], 103%. Besides, the residual activity in test [7] is 41%; in test [8], 114%; in test [9], 72%; in test [10], 117%.
